This is an account of results in PubChem BioAssay AID1979 (Broad Institute, 2009).

Screen size: about 300,000 compounds; about 1,700 (0.57%) were called active. Inconclusive results (about 2%) are left out. This is one part of a sample in which actives are shown more often than they occur.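 Rule for the calls: active = growth inhibition above about 58% in most replicates (limit read from the data, passing the limit was not always enough); inconclusive = exactly half the replicates above a set limit; inactive = most replicates below a set limit.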

A short description of the experiment: Candida growth reduction under fluconazole – CaCi-2 strain, Alamar Blue fluorescence, primary screen (AID 1979).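 Note: all wells also contain fluconazole at 8 µg/ml as a sub-toxic cotreatment; 0% = median of DMSO wells and 100% = median of geldanamycin control wells.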 Conditions: C. albicans CaCi-2 (fluconazole-resistant clinical isolate) + fluconazole, 48 h, active compounds read high, concentration not given here. A general note: The colour change of resazurin is a common sign of viable cells or microbes.
Consider `Cc1cc2ccccn2c1C(C[N+](=O)[O-])c1c(F)cccc1Cl` (stereo not given), for which the growth inhibition is 88.5% (active). On to `C=CCN1C(=O)NC(=O)/C(=C/c2ccc(OCC(=O)Nc3ccc(C)cc3)cc2)C1=O`, for which the growth inhibition was -16.2% (inactive).

With `Cc1nn(-c2ccccc2)c(C)c1NC(=O)COC(=O)Cc1ccccc1`, the growth inhibition is -2.49% (inactive). With `CNCC(O)c1cc(F)c(OCc2ccccc2)c(OCc2ccccc2)c1F` (stereo not given) the figure was -32.5% (inactive). As to `CC1=CC(=Cc2sc3ccccc3[n+]2C)C=C(C)O1`, the growth inhibition was 103% (active).

Take `C/C(=N/O)c1ccc2ccc3ccccc3c2c1`: the growth inhibition is -4.17% (inactive). In the case of `COc1ccccc1NC(=O)N1C[C@@H]2C[C@@H](C1)c1cccc(=O)n1C2` it was 7.25% (inactive); in that of `COc1ccc(S(=O)(=O)NCc2ccc(C(=O)N3CCC4(CC3)OCCO4)cc2)cc1`, -9.32% (inactive). With `O=C(Cc1ccccc1)N1CCN(C2CCCCCC2)CC1` the figure was -12% (inactive); with `CC1=C(C(=O)Nc2ccccc2)SCCO1`, 0.0228% (inactive); with `CC(C)(C)c1ccc(OC(=O)N2CCCCC2)cc1`, 11.1% (inactive). Regarding `COc1ccccc1C1=NCc2nnc(CSC)n2-c2ccc(Cl)cc21`, the growth inhibition is 2.88% (inactive).

Turning to `Cc1cccc(-n2c(O)c(C=Nc3ccccc3N)c(=O)[nH]c2=O)c1`, the growth inhibition was 103% (active). With `Cc1cccc(-n2c(O)c(/C=N/N3CCOCC3)c(=O)[nH]c2=S)c1` the figure was 12.2% (inactive); with `Cc1cccc(-n2c(O)c(C=NC34CN5CN(CN(C5)C3)C4)c(=O)[nH]c2=O)c1`, -4% (inactive).
